# Compound activity as filed in PubChem BioAssay.
# This is a sample that favours compounds with a hit; in the whole collection about 3% have one here.
# HBB splice mod = qHTS Assay for Modulators of Hemoglobin Beta Chain Splicing; HBB splicing reporter cell assay, activation; EGFP reporter with mutant IVS2-654 intron; response scale: normalised to 500 nM splice-correcting PNA; Potency, µM (highest dose often 46.1 µM), for inactives: at the highest dose activation, usual class: activators; hit rate 0.06% among 65,000; AID 925, 2007; further: potency means the concentration at half of the fitted maximal effect; 0% is about no effect
#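 HeLa cells stably expressing EGFP interrupted by mutant beta-globin intron 2 (IVS2-654), 500/well in 2% FCS. Treated with compound for 2 days at 37C. Splicing correction scored as total well GFP intensity (488 nm excitation, 500-520 nm emission); 500 nM antisense PNA served as control.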
# Ub-GFP proteasome = Ubiquitin-GFP Assay; Ubiquitin-GFP reporter cells, proteasome inhibition, GFP fluorescence; response scale: untreated = 0%, 10 µM MG-132 = 100%; Potency, µM (titrated, usually from 45.9 µM), inactives show at the highest dose activation (GFP accumulation), most hits filed as activators; 67,000 tested, under 10 active; AID 526, 2006; active means well fitted activation curve with a large enough effect, not every such curve was filed as active; inconclusive means small, poorly fitted or top-dose-only effect, or another doubt; inactive means no such curve, though single readings can be large or run the other way; further: potency means the concentration at half of the fitted maximal effect
#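 GFP accumulation read-out: laser plate cytometry counting ubiquitin(G76V)-GFP-expressing U2OS cells after 4 hr compound exposure at 37 °C. Titrations spanned 46 uM to 2.9 nM; 0% = basal, 100% = 10 uM MG-132; concentration-response curves fitted.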
# HEK293 cAMP ctrl = qHTS Assay for Agonists of the Thyroid Stimulating Hormone Receptor: Activators of Intracellular cAMP Concentrations in Parental HEK 293; parental HEK293 CNG cAMP sensor, membrane potential fluorescence; hit rate 2.5% among 73,000; Potency, µM (series often up to 57.1 µM), inactives show at the highest dose activation, hits mostly activators; further: potency means the concentration at half of the fitted maximal effect; % of control where 0% means no effect; nearly all actives have a fitted effect of over 55% in size
#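 Parental HEK 293 cells stably expressing a modified CNG channel (no TSHR) report cAMP rise as membrane depolarization. Membrane potential dye with 100 uM RO 20-1724 was loaded for 60 min at room temperature, then compound added for 30 min; fluorescence read at 590 nm.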
# TSHR agonist = qHTS Assay for Agonists of the Thyroid Stimulating Hormone Receptor | Thyrotropin receptor (Homo sapiens), P16473 | HEK293-CNG-TSHR cells (CNG channel as cAMP sensor), membrane potential dye, cAMP | Potency, µM (series often up to 57.1 µM), for the others: at the top dose activation, hits mostly activators | hit rate 0.48% among 73,000; active means well fitted activation curve with a large enough effect in the main read-out, with a control signal flat, not every such curve was filed as active; inconclusive means small, poorly fitted or top-dose-only effect, or a change in a side signal; inactive means no such curve, though single readings can be large or run the other way; % of control where 0% means no effect;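 further: the control signal comes from parental cells without the receptor; potency means the concentration at half of the fitted maximal effect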
# Target sequence (P16473 whole entry, looked up): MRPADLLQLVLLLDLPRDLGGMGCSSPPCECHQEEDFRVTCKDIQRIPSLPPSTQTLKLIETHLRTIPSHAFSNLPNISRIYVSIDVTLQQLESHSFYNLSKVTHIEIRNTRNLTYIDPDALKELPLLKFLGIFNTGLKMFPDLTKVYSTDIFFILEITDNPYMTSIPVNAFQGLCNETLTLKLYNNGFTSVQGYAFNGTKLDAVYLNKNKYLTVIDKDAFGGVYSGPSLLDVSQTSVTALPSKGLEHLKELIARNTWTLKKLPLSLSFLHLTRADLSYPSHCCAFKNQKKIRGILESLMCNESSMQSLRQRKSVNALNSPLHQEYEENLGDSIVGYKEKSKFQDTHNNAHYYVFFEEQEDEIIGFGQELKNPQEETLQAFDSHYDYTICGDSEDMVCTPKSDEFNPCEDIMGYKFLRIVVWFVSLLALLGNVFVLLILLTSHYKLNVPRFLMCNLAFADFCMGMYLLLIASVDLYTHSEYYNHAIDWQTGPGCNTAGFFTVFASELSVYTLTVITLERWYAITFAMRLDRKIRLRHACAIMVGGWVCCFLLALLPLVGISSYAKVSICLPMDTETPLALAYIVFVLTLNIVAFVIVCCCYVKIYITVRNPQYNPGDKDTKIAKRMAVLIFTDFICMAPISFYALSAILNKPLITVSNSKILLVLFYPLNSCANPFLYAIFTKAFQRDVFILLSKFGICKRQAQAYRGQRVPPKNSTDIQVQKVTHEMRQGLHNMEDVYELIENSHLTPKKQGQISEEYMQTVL
#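 cAMP rise detected as CNG-channel membrane depolarization by fluorescent dye (emission 590 nm), 30 min after compound, following 60 min dye loading containing 100 uM RO 20-1724 at room temperature. Cells: TSHR/CNG HEK 293, with parental CNG HEK 293 as control.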
# GFP derepression = qHTS Assay for Epigenetic Modulators. Potency, µM (top dose mostly 46.1 µM), without a hit: top-dose GFP derepression (activation). mouse C127i GFP locus derepression, cytometry, 30 h. hit rate 0.09% among 68,000; further: % of control where 0% means no effect
#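 Read-out is the number of GFP-positive cells, scored as fluorescent objects 20 to 120 um wide, reflecting derepression of a silenced CMV-GFP reporter in murine C127i cells after 30 h compound exposure at 37 C.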
# Active calls of the source: *; ? = inconclusive; . = no result shown; [ ] = dose if it differs, or a comment. Unless noted, the call rests on the fitted dose curve; in most records, active means well fitted curve in the direction sought with a large enough effect; inconclusive means small, poorly fitted or top-dose-only effect, or another doubt; inactive means no such curve, though single readings can be large; an effect the other way counts as inactive or inconclusive.
SMILES,HBB splice mod,Ub-GFP proteasome,HEK293 cAMP ctrl,TSHR agonist,GFP derepression
Cc1cccc(OCc2nnc(SCc3cc(=O)n4cc(Br)ccc4n3)o2)c1,0%[57.5 µM],0%,13µM*,?,6%
Cc1cc(C)n(-c2nc(NC(C)C)nc(NC(C)C)n2)n1,.,-3%,10%,6%,6.3µM*
COc1cc(-c2nnc(COC(=O)CSc3cc(C)c4ccccc4n3)o2)cc(OC)c1OC,0%,-5%,7%,6%,-2%
C/C(CCC(=O)OC[C@@H]1O[C@H](C#Cc2ccccc2)C=C[C@@H]1Oc1ccc(C)cc1)=N/OC[C@@H](O)[C@H]1O[C@H]2OC(C)(C)O[C@H]2[C@@H]1O,1%[9.22 µM],.,11%[11.4 µM],-2%[11.4 µM],.
CCOC(=O)C1CCCN(C(=O)c2cnn3c(C(F)F)cc(-c4ccc(C)cc4)nc23)C1 (stereo not given),0%,-2%,7.9µM*,?,2%
c1ccc(C2=Nn3c(nnc3-c3cc(-c4ccccc4)n[nH]3)SC2)cc1,2%[0.369 µM],.,25µM*,?,2%
C=CCn1c(SCC(=O)NCc2ccc3c(c2)OCO3)nnc1C1COc2ccccc2O1 (stereo not given),-1%[57.5 µM],1%,28%,12%,1%
C[C@](O)(c1ccccc1)c1nccc2ccccc12,1%[9.22 µM],3%[9.17 µM],14%[11.4 µM],.,2%[9.22 µM]
O=C(c1ccccc1C(=O)N1CCN(c2ccccc2F)CC1)N1CCN(c2ccccc2F)CC1,-2%,7%,16µM*,?,-2%
COc1ccc(S(=O)(=O)NCCC(=O)NC2CCCCCCC2)cc1,-3%[57.5 µM],1%,0%,-1%,2%
COc1ccc(CCNc2oc(COc3ccc(Br)cc3)nc2C#N)cc1OC,-1%,-9%,?,?,2%
COc1ccccc1CNc1cc(-c2ccoc2)ncn1,4%,5%,12%,.,-1%[9.22 µM]
O=C(c1c(Cl)nc2sccn12)N1CCN(c2cccc(Cl)c2)CC1,0%[57.5 µM],-8%,32µM*,?,8%
CCCC(C(=O)NCc1ccco1)N(C(=O)CNS(=O)(=O)c1ccccc1)c1ccccc1OC (stereo not given),.,5%,25µM*,?,0%
CCC(Sc1nc2ccccc2s1)C(=O)Nc1nnc(C)s1 (stereo not given),-2%,9%,20µM*,?,-2%
CCCc1cc(C(=O)Cc2ccc(C(=O)OCC)o2)c(O)cc1O,0%,5%,20µM*,?,2%
Cc1ccc2nc(-c3cccc(S(=O)(=O)N(C)C)c3)cn2c1,3%[0.369 µM],.,25µM*,?,0%
CCCN(CCC)C(=O)SCC,0%,.,?,?,.
CC(C)(C)OC(=O)[C@H]([C@@H]1N[C@@H](C(=O)O)C(C)(C)S1)N1C(=O)c2ccccc2C1=O,-1%[9.22 µM],-2%[9.17 µM],-2%[11.4 µM],4%[11.4 µM],-9%[9.22 µM]
O=C(O)c1cc(S(=O)(=O)Nc2ccc(O)cc2)ccc1Cl,.,.,11%,8%,.
CC(=O)c1c(O)c(C)c(O)c2c1OC1=CC(=O)[C@H](C(C)=O)C(=O)[C@]12C,.,5%,2%,2%,-2%[9.22 µM]
CCOC(=O)c1cccc(Nc2nc(C)cc(C)n2)c1,-1%,3%,1%,7%,6%
COc1cccc(-c2nnc(SCC(=O)OC(C)C)n2Cc2ccco2)c1,-2%[0.369 µM],.,16µM*,?,-2%
